# Assay results published in PubChem BioAssay AID485317 (Broad Institute, 2010).
# The campaign covered roughly 290,000 compounds. About 11,000 (3.8%) were called active. This is one part of a sample in which actives are shown more often than they occur.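 Rule for the calls: active = mean replicate inhibition above about 79%, with every replicate also reaching it (limit read from the data); inconclusive = only one of the two criteria met; inactive = mean below limit and not every replicate reaching it.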
# Target: FAD-linked sulfhydryl oxidase ALR (Homo sapiens) (UniProt P55789)
# Sequence (P55789 whole entry, looked up): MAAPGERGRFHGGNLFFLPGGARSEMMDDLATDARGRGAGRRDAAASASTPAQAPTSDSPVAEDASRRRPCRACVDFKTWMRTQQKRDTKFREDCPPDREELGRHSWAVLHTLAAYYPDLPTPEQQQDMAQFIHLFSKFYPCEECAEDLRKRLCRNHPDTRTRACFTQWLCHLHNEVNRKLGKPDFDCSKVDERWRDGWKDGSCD
# Assay: ALR-catalysed DTT oxidation blockers – biochemical, H2O2 detection, HRP-luminol luminescence, single point, primary screen (AID 485317)
# Conditions: purified ALR, hits give high values, concentration not given here
row,Compound,inhibition
1,CN(NS(=O)(=O)c1cccs1)c1ncc(C(F)(F)F)cc1Cl,-1.63% (inactive)
2,OCc1ccc(-c2ccccc2)c(-c2ccccc2)c1,-3.81% (inactive)
3,O=C(COC(=O)c1cccc(Cl)c1)NC1CCCCCCC1,-2.57% (inactive)
4,CCOc1ccc2ccccc2c1/C=N/NC(=O)c1c(C)cc(C)[nH]c1=O,-4.32% (inactive)
5,S=c1[nH]nc(Nc2ccccc2)s1,98.6% (active)
6,CN(C)C(=O)CSc1n[nH]c(-c2ccco2)n1,-5.75% (inactive)
7,O=C(O)c1ccccc1C(=O)NC1=NN(c2ccccc2)CC1,98.4% (active)
8,O=C(CNC(=O)c1cccnc1)N/N=C/c1cc(Br)c(O)c(Br)c1,43.1% (inactive)
9,O=C(NCCC1CCCCN1S(=O)(=O)c1ccccc1)C(=O)NCC1CCCO1 (stereo not given),-4.14% (inactive)
10,O=[N+]([O-])c1ccccc1Nc1ccc(O)cc1,99.6% (active)
11,Cc1cc(C)c(S(=O)(=O)N2CCCC2CNC(=O)c2ccc3c(c2)OCO3)c(C)c1 (stereo not given),0.666% (inactive)
12,Cc1cccc(C(=O)NCCCN2CCCC2=O)c1,-1.37% (inactive)
13,Cc1ccccc1C(=O)Nc1ccc(N2CCCCCC2)cc1,68.7% (inactive)
14,CCCOc1ccc(Cn2ccnc2)cc1[N+](=O)[O-],-2.35% (inactive)
15,COc1ccc(CC(=O)OC(C)C(=O)Nc2ccc(S(N)(=O)=O)cc2)cc1 (stereo not given),-3.25% (inactive)
16,CC(Oc1ccc(F)cc1)C(=O)Nc1cc(S(=O)(=O)N2CCOCC2)ccc1N1CCN(C)CC1 (stereo not given),24.9% (inactive)
17,Cc1ccc(NC(=O)CSc2nc(CSc3ccc(C)cc3)cc(=O)[nH]2)cc1,6.9% (inactive)
18,Cc1ccc(S(=O)(=O)N2C3C=CC(C3)C2C(=O)O)cc1 (stereo not given),89.7% (active)
19,Cc1cc(=O)[nH]c(N/N=C/c2c(C)nn(-c3ccccc3Cl)c2Cl)n1,24.5% (inactive)
20,O=C(CSc1n[nH]c(-c2cccnc2)n1)Nc1ccc(Cl)cc1,5.84% (inactive)
21,CSCC(NS(=O)(=O)c1ccc(C)cc1)C(=O)O (stereo not given),19.4% (inactive)
22,CC(C)NC(=O)NC(=O)COC(=O)c1ccc(NC(=O)CC#N)cc1,98.6% (active)
23,COc1ccc(S(=O)(=O)NC(C)C(=O)Nc2cccc([N+](=O)[O-])c2)cc1 (stereo not given),3.92% (inactive)
24,C=CCC(NCc1ccco1)c1ccc(OC)cc1 (stereo not given),1.8% (inactive)
25,O=C(CN1CCOc2ccccc21)N1CCC(Cc2ccccc2)CC1,98.1% (active)
26,O=C(CSc1nc(-c2ccccc2)cs1)Nc1cccc([N+](=O)[O-])c1,98% (active)
27,O=S(=O)(c1ccc(SCc2ccccc2)nc1)N1CCCCCC1,-0.984% (inactive)
28,O=C(Nc1ccn(Cc2ccccc2F)n1)c1ccc(COc2ccc(Cl)cc2Cl)o1,-9.12% (inactive)

row,Compound,inhibition
1,CCCCN(C(=O)C1=NN(c2cc(C)ccc2C)C(=O)CC1)c1c(N)n(CCC)c(=O)[nH]c1=O,0.0423% (inactive)
2,Cc1cc(C)n2nc(C(=O)OCC(=O)N(C)CC(=O)Nc3ccc(F)cc3)nc2n1,2.76% (inactive)
3,CCN(CC)CCCNC(=O)CCc1ccccc1,-4.98% (inactive)
4,O=C(NC(=S)Nc1ccc(NC(=O)c2cccs2)cc1)c1ccc([N+](=O)[O-])cc1,-3.61% (inactive)
5,Cc1ccnc(N2CCCC(C(=O)Nc3cc(F)ccc3C)C2)n1 (stereo not given),87.3% (active)
6,COc1cc(C2C(C(=O)c3cccs3)=C(O)C(=O)N2CCN2CCOCC2)ccc1OCCC(C)C (stereo not given),-0.637% (inactive)
7,Cc1ccc(Nc2ncnc3c2cnn3C)c(C)c1,-4.69% (inactive)
8,COc1cccc(NC(=O)CSc2nccn(-c3ccc4c(c3)OCCO4)c2=O)c1,98.6% (active)
9,COc1ccc(-c2cc(C(=O)N/N=C/c3cccnc3)c3ccccc3n2)c(OC)c1,0.831% (inactive)
10,Cc1ccc(S(=O)(=O)N2[C@@H](c3cccc4ccccc34)C(C(=O)O)=C[C@H]2C(C)(C)C)cc1,9.1% (inactive)
11,C/C(=N\Nc1ncc(Cl)cc1Cl)c1cccs1,0.466% (inactive)
12,O=C(Nc1ccccc1N1CCCC1)c1ccc(F)c(S(=O)(=O)N2CCOCC2)c1,43.8% (inactive)
13,CC(C)CN(C(=O)CSc1ncnc2sccc12)C1CCS(=O)(=O)C1 (stereo not given),5.3% (inactive)
14,O=C(O[C@@H]1[C@H](Cc2ccccc2)NS(=O)(=O)[C@H]2C[C@@H]3C=C[C@]12O3)c1ccccc1Br,6.25% (inactive)
15,CCc1noc(C)c1C(=O)Nc1nc(-c2ccccc2)cs1,-1.08% (inactive)
16,COc1ccccc1-c1sc2ccccc2c1-c1ccc(Br)nc1,-3.77% (inactive)
17,CCc1sc(C(=O)N2CCN(CC(=O)Nc3cccc(F)c3)CC2)cc1C,-6.06% (inactive)
18,O=C(COC(=O)c1ccccn1)NNC(=O)c1ccc(Br)cc1,-1.13% (inactive)
19,Cc1nc2ccccc2c(=O)n1NC(=O)c1ccccc1,-10.2% (inactive)
20,Cc1ccc2c(c1)NC(=O)[C@@]1(C)[C@@H](c3ccccc3)[C@H]3COc4ccc(Cl)cc4[C@@H]3N1C2=O,0.863% (inactive)
21,O=C1N[C@@H](Cc2ccccc2)C(=O)N2[C@H]1C[C@]1(Br)c3ccccc3N(S(=O)(=O)c3ccccc3)[C@H]21,-12.1% (inactive)
22,Cc1sc2ncnc(N3CCC(C(=O)Nc4ccc(F)cc4Cl)CC3)c2c1C,1.27% (inactive)
23,Cc1cc(=O)oc2c(C)c(OCC(=O)NCCN3CCOCC3)ccc12,-3.13% (inactive)
24,COc1ccc(S(=O)(=O)N2CCOCC2)cc1NC(=O)Cc1c(F)cccc1Cl,-4.89% (inactive)
25,COc1ccc(-c2cn[nH]c2-c2ccc(OC)cc2)cc1,0.7% (inactive)
26,CC(=O)Nc1ccc(NC(=O)COC(=O)c2ccccc2C(=O)c2ccccc2)cc1,0.353% (inactive)
27,COc1cccc(COC(=O)C2CCN(S(=O)(=O)c3cccs3)CC2)c1OC,-64% (inactive)
